# Hits are enriched below; roughly 4.6% of the tested compounds scored in any of these assays.
# D1 agonist: activates the human D1 dopamine receptor | P21728 | HEK293 T-REx D1 cells, calcium flux, agonist mode | activation, % at 2 µM | 1% of 360,000 active; in the data active = activation above about 30%; note: 0% is about no effect
# Target sequence (P21728 whole entry, looked up): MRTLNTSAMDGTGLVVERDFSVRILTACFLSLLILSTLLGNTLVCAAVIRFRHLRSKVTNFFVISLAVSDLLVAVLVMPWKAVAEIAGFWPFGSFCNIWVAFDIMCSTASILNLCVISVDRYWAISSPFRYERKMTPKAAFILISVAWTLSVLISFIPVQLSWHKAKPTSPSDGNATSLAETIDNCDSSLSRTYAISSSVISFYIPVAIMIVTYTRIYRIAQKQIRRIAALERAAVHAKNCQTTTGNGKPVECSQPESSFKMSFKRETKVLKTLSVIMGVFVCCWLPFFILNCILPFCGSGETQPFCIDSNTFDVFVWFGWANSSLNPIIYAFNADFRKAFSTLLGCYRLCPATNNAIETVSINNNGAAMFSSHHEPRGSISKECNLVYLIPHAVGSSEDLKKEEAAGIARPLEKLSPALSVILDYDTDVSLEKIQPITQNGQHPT
#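 Tetracycline-induced HEK293 TREx D1 cells, force-coupled to calcium signalling, were dye-loaded with a no-wash calcium kit. Compound was pin-added after a 10 s baseline. Fluorescence was read kinetically at 1 cycle/s for 180 s, with calcium rises flagged as agonism.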
# TRHR enhancer-1: allosteric enhancers of human TRH receptor; enhancement, % at 2 µM; 0.66% of 360,000 active; P34981; AID 493056; TRHR cells, fluo-8 calcium fluorescence, EC20 TRH enhancement; in the data active = enhancement above about 30%; note: 0% is about no effect
#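 Enhancer read-out: after compound pinning and an initial kinetic agonist-mode read, an EC20 of TRH (10 nM final) was injected and fluo-8 calcium signal (Ex 480/Em 530) followed at 1 s/cycle for 100 cycles in TRHR-expressing cells.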
# Epigenetic derep: derepresses silenced GFP reporter in murine cells | murine LDR cells, GFP reporter derepression, 30 h | Potency, µM (doses to about 53.9 µM), inactives show at the highest dose GFP activation, most hits filed as activators | 0.2% of 280,000 active | AID 1865; note: potency is the fitted concentration of half-maximal effect; % of control where 0% means no effect; nearly all actives have a fitted effect of over 60% in size
#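 Readout is the number of GFP-expressing murine LDR cells, counted by cytometry following washing. Cells were treated with compound for 30 h at 37 C; the stably integrated CMV-GFP locus is normally silent.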
# D1 antag: blocks dopamine activation of the human D1 receptor. P21728. HEK293 TREx D1 cells, calcium flux, dopamine EC80; active compounds read low. activity change, negative = inhibition, % at 10 µM. 3.2% of 360,000 active. AID 504652; in the data active = activity change below about -30%; note: % is set by controls: 0 for no effect and ±100 for the full control effect
#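 Tetracycline-induced HEK293 Trex D1 cells, force-coupled to calcium, dye-loaded; compounds added and read 180 s, then EC80 dopamine added and calcium flux tracked kinetically another 180 s.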
# D1 potentiator: potentiators of human D1 dopamine receptor; potentiation, % at 10 µM; P21728; HEK293 TREx D1 cells, calcium flux, dopamine EC20 potentiation; 0.036% of 360,000 active; in the data active = potentiation above about 30%; note: 0% is about no effect
# TRHR agonist-1: TRH receptor (human) agonism | TRHR cells, calcium flux fluo-8, FDSS agonist mode | activation, % at 2 µM | P34981 | 0.18% of 360,000 active; in the data active = activation above about 30%; note: 0% is about no effect
#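 In this calcium-flux screen, cells bearing human TRHR are dye-loaded with fluo-8, baselined for 10 cycles, then exposed to library compounds; positive kinetic calcium responses during the agonist phase mark hits, with TRH as control.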
# HCC4017 viab: HCC4017 cytotoxicity of epigenetic modulator hits | shares compounds with Epigenetic derep | HCC4017 NSCLC viability, CellTiter-Glo ATP luminescence, 72 h | Potency, µM (doses to about 46.1 µM), for the others: at the top dose activity change, negative = cytotoxicity, hits mostly cytotoxic | 30% of 45 active | AID 493071
# H358 viab: epigenetic modulators: cytotoxicity in H358 lung cancer cells | shares compounds with Epigenetic derep | H358 NSCLC viability, ATP luminescence, 72 h | Potency, µM (doses to about 46.1 µM), for inactives: top-dose activity change, negative = viability loss, usual class: cytotoxic | 30% of 45 active
# TRHR enhancer-2: confirmation of human TRH receptor allosteric enhancers; shares compounds with TRHR enhancer-1; TRH receptor cell assay, enhancer confirmation qHTS; activity change, negative = inhibition, % at 46.1 µM; 970 tested, under 10 active;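 note: compound effect scored on response to added TRH at EC20 of 10 nM; 0% is about no effect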
# TRHR agonist-2: human TRH receptor agonism confirmation. TRHR-expressing cells, agonist activation read-out. Potency, µM (top dose mostly 46.1 µM), inactives show at the highest dose activation, hits mostly activators. 8% of 970 active. shares compounds with TRHR enhancer-1; note: potency is the fitted concentration of half-maximal effect; 0% is about no effect; nearly all actives have a fitted effect of over 75% in size
# Numbers without * were called inactive; ? = inconclusive; . = no result shown; [ ] = dose if it differs, or a comment. Unless noted, calls come from the whole dose curve; as a rule, active = well fitted curve in the direction sought with a large enough effect; inconclusive = small, poorly fitted or top-dose-only effect, or another doubt; inactive = no such curve, though single readings can be large; an effect the other way counts as inactive or inconclusive.
SMILES,D1 agonist,TRHR enhancer-1,Epigenetic derep,D1 antag,D1 potentiator,TRHR agonist-1,TRHR enhancer-2,TRHR agonist-2,others
Oc1ccc2c3c1O[C@H]1c4oc5ccccc5c4C[C@]4(O)[C@H](C2)N(CC2CC2)CC[C@@]314,.,.,2%,.,.,.,.,.,
C[C@H]1CC[C@@H]2[C@@H](C)[C@H]3[C@H](C[C@H]4[C@@H]5CC=C6C[C@@H](O[C@@H]7O[C@H](CO)[C@H](O)[C@H](O[C@@H]8O[C@H](CO)[C@@H](O)[C@H](O)[C@H]8O)[C@H]7O[C@@H]7O[C@@H](C)[C@H](O)[C@@H](O)[C@H]7O)CC[C@]6(C)[C@H]5CC[C@]34C)N2C1,96*,-7,1%,-10,3,14,.,.,
CCCCn1c(O)c(/C=C/C=Nc2ccccc2)c(=O)[nH]c1=O,71*,24,0%,2,-3,41*,5,16µM*,
Cc1ccc(NC(=O)N(Cc2ccc3c(c2)OCO3)C2CCN(Cc3ccccc3)CC2)cc1C,20,10,0%,-8,-4,4,.,.,
C=CCn1c(O)c(C=Nc2ccc(OC)cc2C)c(=O)[nH]c1=O,0,1,-1%,-5,-4,29,-2,0%,
COc1ccc(-n2c(-c3ccccc3Br)nc3ccccc3c2=O)cc1,0,48*,.,-17,3,0,-7,2%,
O=C(Cn1cc(C(=O)c2ccccc2)c2ccccc21)NCc1ccco1,7,56*,5%,-17,-5,-2,-9,1%,
O=C1NC(=O)N(c2ccc3c(c2)OCO3)C(=O)/C1=C/c1ccsc1,4,4,0%,-10,1,0,.,.,
C=C(C=O)CC1CC(O)[C@]2(C)OC3C[C@@H]4OC5C[C@]6(C)O[C@]7(C)CCC8OC9C[C@]%10(C)OC(/C(C)=C\CO)C(O)CC%10OC9CC(C)C8OC7CC6O[C@]5(C)C/C=C\C4OC3CC2O1 (stereo not given in full),1,6,.,3,-7,1,.,.,
CC/C=C\C/C=C\C/C=C\C/C=C\C/C=C\CCCC(=O)NCCCC(=O)O,.,.,0%,.,.,.,.,.,
CN1CSC(=S)N(C)C1,1,6,8.9µM*,-12,-3,1,.,.,HCC4017 viab=?;H358 viab=?
CC(=O)OCC1=C(C(=O)[O-])N2C(=O)[C@@H](NC(=O)CCC[C@@H](N)C(=O)[O-])[C@H]2SC1.[Zn+2],.,.,-1%,.,.,.,.,.,
CN1CCN(Cc2ccccc2Sc2ccccc2)CC1,53*,10,-1%,2,-6,-1,.,.,
CCn1ccnc1CN1CCCC(C(=O)c2ccc(OC)cc2OC)C1 (stereo not given),12,1,3%,-28,-2,-2,.,.,
CCNC(=O)[C@@H]1O[C@@H](n2cnc3c(N)ncnc32)[C@H](O)[C@H]1O,.,.,3%,.,.,.,.,.,
CC1=CC(=O)C2=C(C)C[C@@H](O)[C@@H]3[C@@H](OC(=O)[C@H]3C)[C@H]12,.,.,1%[16.9 µM],.,.,.,.,.,
Cc1ccc(NC(=O)N(Cc2ccc3c(c2)OCO3)C2CCN(Cc3ccccc3)CC2)cc1Cl,42*,-5,-1%,-7,-5,5,.,.,
CCOc1ccc(N2C(=O)NC(=O)/C(=C\c3ccc(N4CCCCC4)o3)C2=O)cc1,85*,6,-1%,0,2,31*,-4,23µM*,
CC[C@@H](CO)NC(=O)[C@H]1C=C2c3cccc4[nH]cc(c34)C[C@H]2N(C)C1,.,.,-2%,.,.,.,.,.,
C/C(=N\N1CCCCCC1)c1c(O)n(-c2ccc(Cl)cc2)c(=O)[nH]c1=O,3,7,1%,0,-4,-1,.,.,
CC(=O)c1cn(Cc2ccc(F)cc2)c2ccccc12,7,1,.,-15,-6,0,.,.,
CC(C)N1CCN(Cc2c[nH]c3ccccc23)CC1CCO (stereo not given),3,58*,.,2,3,1,-1,5%,
Cc1[nH]cnc1CCN,.,.,-1%,.,.,.,.,.,
Cc1ccc(N2C(=O)CC(=O)NC2=O)c(C)c1,1,109*,.,-3,0,1,0,-1%,
C[C@H]1C(=O)O[C@@H]2CCN3CC=C(COC(=O)[C@](C)(O)[C@]1(C)O)[C@H]23,0,43*,.,19,-2,1,0,-1%,
SMILES,D1 agonist,TRHR enhancer-1,Epigenetic derep,D1 antag,D1 potentiator,TRHR agonist-1,TRHR enhancer-2,TRHR agonist-2,others
CCNC(=O)[C@H]1O[C@@H](n2cnc3c(N)ncnc32)[C@H](O)[C@@H]1O,1,45*,0%,-12,-1,1,?,-1%,
CCN(CC)S(=O)(=O)c1ccc(C)c(NCC(=O)Nc2ccc(C#N)c(Cl)c2)c1,14,-4,0%,-37*,-9,1,.,.,
C=C(CC1CC(O)[C@]2(C)OC3CC4OC5C[C@]6(C)O[C@]7(C)CCC8OC9C[C@]%10(C)OC%11C(C)=CC(=O)OC%11CC%10OC9C[C@@H](C)C8OC7CC6O[C@]5(C)C/C=C\C4OC3CC2O1)C(=O)O (stereo not given in full),-2,50*,-1%,8,-4,-1,?,0%,
COc1ccc(N=Cc2c(O)n(-c3ccc(C)cc3)c(=O)[nH]c2=O)cc1,2,51*,3%,2,-1,0,?,2%,
COc1ccc(CNC(=O)Cn2c(=O)nc(-c3ccccc3F)c3cc(Cl)ccc32)cc1,-1,5,?,0,2,-1,.,.,
CC/C=C\C[C@@H](/C=C/C=C\C/C=C\C/C=C\CCCC(=O)O)OO,.,.,0%,.,.,.,.,.,
O=C1OC(c2ccc(O)c(S(=O)(=O)O)c2)(c2ccc(O)c(S(=O)(=O)O)c2)c2c(Br)c(Br)c(Br)c(Br)c21,.,.,-1%,.,.,.,.,.,
C[C@H](N)Cc1c[nH]c2ccc(OCc3cccs3)cc12,.,.,0%,.,.,.,.,.,
NC(N)=N/N=C/c1ccc(N(c2ccccc2)c2ccccc2)cc1,17,11,.,85,15,1,.,.,
COc1ccccc1CN1CCCC(C(=O)c2ccccc2SC)C1 (stereo not given),9,-6,-1%,-3,-10,0,.,.,

# Compound activity: PubChem BioAssay, National Center for Advancing Translational Sciences (NCATS)
